Data reported in PubChem BioAssay (NCATS).
Records with an inconclusive call do not appear. Where a call stands in place of a potency, no number is given. Active and inactive are the calls of the source. The call rests on the fitted dose curve; in most records, active means well fitted curve in the direction sought with a large enough effect; inconclusive means small, poorly fitted or top-dose-only effect, or another doubt; inactive means no such curve, though single readings can be large; an effect the other way counts as inactive or inconclusive.

System: not listed separately
Experiment: qHTS Assay for Lipid Storage Modulators (AID 1519)
Conditions: Drosophila S3 cells, BODIPY lipid droplet/cell ratio, laser cytometry; measured here: lipid channel max response; cells loaded with oleic acid
Procedure, shortened: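 Cells seeded at 5,000 per well were treated with compounds over a concentration series and loaded with oleic acid (400 uM, as added). Lipid droplet fluorescence (488 nm excitation, 500-530 nm channel) was read by laser-scanning cytometry and normalized to 20 uM Triacsin C.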

Compound | max response
Cc1noc(C)c1-c1nc(N2CCOCC2)c2ccccc2n1 | 9.54%
Cc1noc(C)c1C(=O)N1CCC2(CCCN(C(=O)Nc3ccccc3)C2)CC1 | 27.5%
CNc1nc(-c2ccccc2C(F)(F)F)nc2ccccc12 | 19.8%
COc1ccc(Oc2ncc3nc(-c4ccc(F)cc4)c(=O)n(C)c3n2)cc1 | 24.3%
O=C(Nc1cccc(F)c1)N1CC2(CCN(C(=O)c3cccc(F)c3)CC2)C1 | 6.4%
O=C(c1ccncc1)N1CCC2(CCN(Cc3ccccc3)CC2)CC1 | 18.6%
Cc1cnc(CNc2ncnc3ccc(-c4ccccc4CN(C)C)cc23)cn1 | 15.6%
CC(=O)N1CCC[C@@]2(CCN(C(=O)Nc3cccc(C#N)c3)C2)C1 | -0.637%
COCC(=O)N1CCC2(CCN(Cc3ccc(C#N)cc3)CC2)CC1 | 24.9%
Cn1cccc1C(=O)N1CCC2(CCCN(Cc3ccncc3)C2)CC1 | 14.6%
CC(=O)N1CCC[C@@]2(CCN(Cc3nccs3)C2)C1 | 26.9%
CS(=O)(=O)Nc1cccc(-c2nc(NCCN3CCOCC3)c3ccccc3n2)c1 | 2.51%
Cc1nc2cnc(N3CCNCC3)nc2n(CCC#N)c1=O | 19.3%
CNc1ncnc2ccc(-c3cccc(NS(C)(=O)=O)c3)cc12 | -9.46%
N#Cc1cccc(NC(=O)N2CC[C@@]3(CCCN(C(=O)c4ccco4)C3)C2)c1 | 14%
CC(=O)NCCNc1nc(-c2ccc(N(C)C)cc2)nc2ccccc12 | 24.4%
FC(F)(F)c1ccccc1-c1nccc(NCc2ccccc2)n1 | 5.46%
O=C(c1csnn1)N1CCC2(CCN(Cc3ccccc3)CC2)CC1 | 1.17%
Cc1cnc(CNc2nc(-c3ccc(N(C)C)cc3)nc3ccccc23)cn1 | 26%
Cn1cc(C(F)(F)F)nc1-c1ccc(OC[C@@H](O)CNCCOc2ccc(O)c(C(N)=O)c2)cc1 | -2.61%

Compound | max response
CN(C)c1ccc(-c2nc(N(C)C)c3ccccc3n2)cc1 | -1.1%
O=C(c1ccncc1)N1CCC2(CC1)CCN(c1ccncc1)CC2 | -7.91%
CC(=O)NCCNc1ncncc1-c1ccccc1C(F)(F)F | -8.94%
O=C(c1ccco1)N1CCC[C@@]2(CCN(c3ccccn3)C2)C1 | 30%
O=C(Nc1cccc(F)c1)N1CC2(CCN(C(=O)c3cnccn3)CC2)C1 | 20.5%
O=C(c1ccncc1)N1CCC2(CCN(Cc3nccs3)CC2)CC1 | 5.04%
Cc1noc(C)c1C(=O)N1CCC2(CC1)CN(c1ccccn1)C2 | 15.4%
Cc1cnc(CNc2cc(-c3ccoc3)ncn2)cn1 | 14.7%
COCCNc1nc(-c2ccccc2C)nc2ccccc12 | 22.3%
O=C(c1ccco1)N1CCC[C@@]2(CCN(C(c3ccccc3)c3ccccc3)C2)C1 | -26.4%
COc1ccc(C(=O)N2CCC[C@@]3(CCN(C(=O)NC(C)C)C3)C2)cc1 | 15.8%
O=C(c1cc(C(F)(F)F)cc(C(F)(F)F)c1)N1CCC2(CC1)CN(c1ccncc1)C2 | 0.518%
Cc1cccc(CNc2ncnc3ccc(-c4c(C)noc4C)cc23)c1 | -10.6%
Cn1cccc1C(=O)N1CCC2(CCCN(c3ccncc3)C2)CC1 | 18.3%
COc1ccc(NC(=O)N2CC3(CCN(C(=O)c4csnn4)CC3)C2)cc1 | 18.1%
COc1ccc2[nH]cc(CCNc3ccnc(-c4cccc(NS(C)(=O)=O)c4)n3)c2c1 | 5.22%
O=C(c1ccncc1)N1CCC[C@@]2(CCN(Cc3ccncc3)C2)C1 | 12.8%
COc1ccc(CNc2cc(-c3ccccc3CN(C)C)ncn2)c(OC)c1 | 12.8%
O=C(c1ccncc1)N1CCC2(CC1)CCN(c1ccc(-c3ccccc3)cc1)CC2 | 2.35%
COc1ccc(CNc2nc(-c3ccoc3)nc3ccccc23)c(OC)c1 | 2.43%

Target: Ubiquitin carboxyl-terminal hydrolase 1 (Homo sapiens) (UniProt O94782)
Experiment: Inhibitors of USP1/UAF1: Pilot qHTS (AID 504865); further: nearly all actives have a fitted effect of over 35% in size; further: potency means the concentration at half of the fitted maximal effect
Conditions: purified USP1/UAF1, Ub-rhodamine cleavage fluorescence; series mostly up to 54.9 µM
Procedure, shortened: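 USP1/UAF1 complex (1nM) preincubated with compound 15 min at room temperature, then Ub-Rho substrate (150nM final) added. Fluorescence read kinetically at 480/540 nm, 6 reads every 60 seconds. Buffer: 50mM HEPES pH 7.8, 0.5mM EDTA, 0.1 mg/ml BSA, 1mM TCEP, 0.01% Tween-20.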

Sequence of Ubiquitin carboxyl-terminal hydrolase 1 (Homo sapiens) (O94782 whole entry, looked up): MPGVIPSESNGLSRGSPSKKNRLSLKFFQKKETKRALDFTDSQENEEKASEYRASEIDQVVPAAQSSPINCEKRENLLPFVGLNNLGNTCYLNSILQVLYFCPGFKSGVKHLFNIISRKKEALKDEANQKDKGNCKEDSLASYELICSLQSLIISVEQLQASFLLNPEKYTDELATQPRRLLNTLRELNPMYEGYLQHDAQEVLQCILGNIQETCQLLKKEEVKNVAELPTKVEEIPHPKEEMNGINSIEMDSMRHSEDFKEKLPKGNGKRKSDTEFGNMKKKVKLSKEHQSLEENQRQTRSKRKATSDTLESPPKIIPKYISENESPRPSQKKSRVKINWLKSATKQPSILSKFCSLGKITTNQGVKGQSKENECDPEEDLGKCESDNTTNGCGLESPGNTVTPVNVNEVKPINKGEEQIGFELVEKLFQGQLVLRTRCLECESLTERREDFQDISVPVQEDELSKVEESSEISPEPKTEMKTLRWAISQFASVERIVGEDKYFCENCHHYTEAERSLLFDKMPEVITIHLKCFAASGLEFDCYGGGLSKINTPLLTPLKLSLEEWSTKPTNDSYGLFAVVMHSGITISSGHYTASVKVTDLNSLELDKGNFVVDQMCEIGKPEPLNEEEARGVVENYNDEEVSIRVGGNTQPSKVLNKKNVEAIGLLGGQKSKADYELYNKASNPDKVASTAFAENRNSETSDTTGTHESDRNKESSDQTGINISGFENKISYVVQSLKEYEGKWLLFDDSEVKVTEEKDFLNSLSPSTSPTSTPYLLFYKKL

Compound | Potency
Cc1cnc(CNc2ncnc3ccc(-c4ccccc4CN(C)C)cc23)cn1 | inactive
CC(=O)NCCNc1nc(-c2ccc(N(C)C)cc2)nc2ccccc12 | inactive
FC(F)(F)c1ccccc1-c1nccc(NCc2ccccc2)n1 | 6.31 µM (active)
CN(C)c1ccc(-c2nc(N(C)C)c3ccccc3n2)cc1 | inactive
CC(=O)NCCNc1ncncc1-c1ccccc1C(F)(F)F | inactive
COc1ccc2[nH]cc(CCNc3ccnc(-c4cccc(NS(C)(=O)=O)c4)n3)c2c1 | inactive
COc1ccc(CNc2cc(-c3ccccc3CN(C)C)ncn2)c(OC)c1 | inactive

System: not listed separately
Experiment: Primary qHTS for small molecule stabilizers of the endoplasmic reticulum resident proteome: Secreted ER Calcium Modulated Protein (SERCaMP) assay (AID 1508630)
Conditions: SH-SY5Y GLuc-SERCaMP (Gaussia luciferase released on ER calcium loss) secretion, thapsigargin, luminescence; series mostly up to 38.4 µM
Procedure, shortened: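 GLuc-SERCaMP-expressing SH-SY5Y cells, pretreated 16 h with compound, are challenged with thapsigargin to empty ER calcium stores; after 4 h, coelenterazine is added directly to the medium and luminescence is imaged.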

Compound | outcome
Cc1noc(C)c1-c1nc(N2CCOCC2)c2ccccc2n1 | inactive
Cc1noc(C)c1C(=O)N1CCC2(CCCN(C(=O)Nc3ccccc3)C2)CC1 | inactive
CNc1nc(-c2ccccc2C(F)(F)F)nc2ccccc12 | inactive
COc1ccc(Oc2ncc3nc(-c4ccc(F)cc4)c(=O)n(C)c3n2)cc1 | inactive
O=C(Nc1cccc(F)c1)N1CC2(CCN(C(=O)c3cccc(F)c3)CC2)C1 | inactive
O=C(c1ccncc1)N1CCC2(CCN(Cc3ccccc3)CC2)CC1 | inactive
Cc1cnc(CNc2ncnc3ccc(-c4ccccc4CN(C)C)cc23)cn1 | inactive
CC(=O)N1CCC[C@@]2(CCN(C(=O)Nc3cccc(C#N)c3)C2)C1 | inactive
COCC(=O)N1CCC2(CCN(Cc3ccc(C#N)cc3)CC2)CC1 | inactive
Cn1cccc1C(=O)N1CCC2(CCCN(Cc3ccncc3)C2)CC1 | inactive
CC(=O)N1CCC[C@@]2(CCN(Cc3nccs3)C2)C1 | inactive
CS(=O)(=O)Nc1cccc(-c2nc(NCCN3CCOCC3)c3ccccc3n2)c1 | inactive
Cc1nc2cnc(N3CCNCC3)nc2n(CCC#N)c1=O | inactive
CNc1ncnc2ccc(-c3cccc(NS(C)(=O)=O)c3)cc12 | inactive
N#Cc1cccc(NC(=O)N2CC[C@@]3(CCCN(C(=O)c4ccco4)C3)C2)c1 | inactive
CC(=O)NCCNc1nc(-c2ccc(N(C)C)cc2)nc2ccccc12 | inactive
FC(F)(F)c1ccccc1-c1nccc(NCc2ccccc2)n1 | inactive
O=C(c1csnn1)N1CCC2(CCN(Cc3ccccc3)CC2)CC1 | inactive
Cc1cnc(CNc2nc(-c3ccc(N(C)C)cc3)nc3ccccc23)cn1 | inactive
Cn1cc(C(F)(F)F)nc1-c1ccc(OC[C@@H](O)CNCCOc2ccc(O)c(C(N)=O)c2)cc1 | inactive

Compound | outcome
CN(C)c1ccc(-c2nc(N(C)C)c3ccccc3n2)cc1 | inactive
O=C(c1ccncc1)N1CCC2(CC1)CCN(c1ccncc1)CC2 | inactive
CC(=O)NCCNc1ncncc1-c1ccccc1C(F)(F)F | inactive
O=C(c1ccco1)N1CCC[C@@]2(CCN(c3ccccn3)C2)C1 | inactive
O=C(Nc1cccc(F)c1)N1CC2(CCN(C(=O)c3cnccn3)CC2)C1 | inactive
O=C(c1ccncc1)N1CCC2(CCN(Cc3nccs3)CC2)CC1 | inactive
Cc1noc(C)c1C(=O)N1CCC2(CC1)CN(c1ccccn1)C2 | inactive
Cc1cnc(CNc2cc(-c3ccoc3)ncn2)cn1 | inactive
COCCNc1nc(-c2ccccc2C)nc2ccccc12 | inactive
O=C(c1ccco1)N1CCC[C@@]2(CCN(C(c3ccccc3)c3ccccc3)C2)C1 | inactive
COc1ccc(C(=O)N2CCC[C@@]3(CCN(C(=O)NC(C)C)C3)C2)cc1 | inactive
O=C(c1cc(C(F)(F)F)cc(C(F)(F)F)c1)N1CCC2(CC1)CN(c1ccncc1)C2 | inactive
Cc1cccc(CNc2ncnc3ccc(-c4c(C)noc4C)cc23)c1 | inactive
Cn1cccc1C(=O)N1CCC2(CCCN(c3ccncc3)C2)CC1 | inactive
COc1ccc(NC(=O)N2CC3(CCN(C(=O)c4csnn4)CC3)C2)cc1 | inactive
COc1ccc2[nH]cc(CCNc3ccnc(-c4cccc(NS(C)(=O)=O)c4)n3)c2c1 | inactive
O=C(c1ccncc1)N1CCC[C@@]2(CCN(Cc3ccncc3)C2)C1 | inactive
COc1ccc(CNc2cc(-c3ccccc3CN(C)C)ncn2)c(OC)c1 | inactive
O=C(c1ccncc1)N1CCC2(CC1)CCN(c1ccc(-c3ccccc3)cc1)CC2 | inactive
COc1ccc(CNc2nc(-c3ccoc3)nc3ccccc23)c(OC)c1 | inactive
